Screens from PubChem.
Many of the other results were omitted from the sample, so hits are more common in it than they were.
ClpP mod: qHTS Assay for Activators of ClpP; purified B. subtilis ClpP, FRET peptide cleavage, 20 min; actives 1.9% (n = 340,000); Potency, µM (titrated, usually from 57.5 µM); active means well fitted falling curve with a large enough effect; inconclusive means small, poorly fitted or top-dose-only effect; inactive means no such curve, though single readings can be large or run the other way; further: the source files actives as falling curves though it sought activators and does not explain the sign; nearly all actives have a fitted effect of over 65% in size
Target sequence (P80244 whole entry, looked up): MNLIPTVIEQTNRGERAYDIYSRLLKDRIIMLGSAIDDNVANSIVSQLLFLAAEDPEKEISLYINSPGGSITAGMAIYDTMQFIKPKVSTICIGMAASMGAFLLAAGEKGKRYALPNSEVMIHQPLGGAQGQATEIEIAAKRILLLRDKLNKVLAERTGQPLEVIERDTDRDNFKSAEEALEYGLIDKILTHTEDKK
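Buffer: 100 mM Tris/HCl pH8, 100 mM KCl, 0.05% low protease BSA, 2.5% glycerol, 0.01% Tween-20. ClpP 10 microg/mL final; 20 min RT; delta FRET normalized to ADEP and DMSO controls.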
p53 reactivator: re-activators of mutant p53. H1299 p53-A138V BP100-luciferase reporter, luminescence, 24 h. actives 0.063% (n = 320,000). Potency, µM (highest dose often 92.2 µM), most hits filed as activators; active means well fitted activation curve with a large enough effect; inconclusive means small, poorly fitted or top-dose-only effect; inactive means no such curve, though single readings can be large or run the other way; further: nearly all actives have a fitted effect of over 45% in size
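p53-null H1299 cells stably carrying temperature-sensitive p53-A138V and a BP100-luciferase reporter were pinned with compounds (4-point, 1:5 series) and held 24 hrs at 37 deg C. Luminescence was read 10 min after detection reagent.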
CXXC DNA block: blocks binding of human MLL CXXC domain to DNA; Q03164; MLL-CXXC / FITC-HOXA9 DNA fluorescence polarization; Potency, µM (series often up to 115 µM), usual class: inhibitors; actives 0.037% (n = 290,000); AID 2662; active means well fitted inhibition curve with a large enough effect in the polarisation, with a control signal flat, not every such curve was filed as active; inconclusive means small, poorly fitted or top-dose-only effect, or effect the other way, or a change in a side signal; inactive means no such curve, though single readings can be large or run the other way; the % refers to the polarisation
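Steps: dispense CXXC domain solution (7 uM) → pin compounds or unlabeled HOX-A9 DNA control → 5 min ambient → add FLSN-HOX-A9 solution (50 nM) → spin → 30 min ambient → fluorescence polarization. Tris pH 7.5/NaCl/DTT/BSA buffer.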
Menin MLL FP FL: menin-MLL binding inhibition, fluorescein peptide | Fluorescence polarization, fluorescein-MLL peptide displacement from menin | FP activity change, % at 61.4 µM | 290,000 tested, under 10 active | AID 1766; active means well fitted curve in the direction sought with a large enough effect in the polarisation, not every such curve was filed as active; inconclusive means small, poorly fitted or top-dose-only effect, or effect the other way, or a change in a side signal; inactive means no such curve, though single readings can be large or run the other way; the % refers to the polarisation
Menin MLL FP TR: inhibitors of human menin-MLL interaction, mutant MLL peptide | actives 0.23% (n = 270,000) | O00255 | Potency, µM (titrated, usually from 61.6 µM), actives largely listed as inhibitors | Menin + Texas Red MLL mutant peptide, fluorescence polarization | AID 1768; active means well fitted inhibition curve with a large enough effect in the polarisation, with a control signal flat, not every such curve was filed as active; inconclusive means small, poorly fitted or top-dose-only effect, or effect the other way, or a change in a side signal; inactive means no such curve, though single readings can be large or run the other way; the % refers to the polarisation
A number is an active result; [ ] = dose if it differs, or a comment.

For Cc1cc(NC(=O)CCC(=O)N(c2cccc(F)c2)C(C(=O)NC2CCCC2)c2ccc(C)o2)no1 (stereo not given) the results were ClpP mod 28.2µM, p53 reactivator inactive, CXXC DNA block inactive, Menin MLL FP FL inactive and Menin MLL FP TR inactive.
Cc1ccc2[nH]c3c(NCc4ccco4)ncnc3c2c1 was read as ClpP mod 17.8µM, p53 reactivator inactive, CXXC DNA block inactive, Menin MLL FP FL inactive and Menin MLL FP TR inactive.
Screening O=C(C[n+]1ccccc1)c1ccc(I)cc1 returned ClpP mod inactive.
Screening Cc1ccc(C=Nc2ccccc2C(N)=O)s1 returned ClpP mod 8.9µM, p53 reactivator inactive, CXXC DNA block inactive, Menin MLL FP FL inactive and Menin MLL FP TR inactive.
For Cc1ccc(-n2ncc(C(=O)NCCCN3CCc4ccccc4C3)c2C2CCN(C(=O)OC(C)(C)C)CC2)cc1C the results were ClpP mod inactive.
Screening CCN(CC(=O)Nc1ccccc1C(F)(F)F)C(=O)c1oc2c(Cl)cccc2c1C returned ClpP mod 35µM and p53 reactivator inactive.
Screening CN(C)c1c(Cl)cc(/C=C2\C=Cc3ccccc32)cc1Cl returned ClpP mod inactive.
For CCCCCC1CCNCC1 the results were ClpP mod inactive.
For Cc1cc(NC(=O)C2CCCCC2)ccc1NC(=O)c1ccccc1Cl the results were ClpP mod 16µM, p53 reactivator inactive, CXXC DNA block inactive, Menin MLL FP FL inactive and Menin MLL FP TR inactive.
Cc1cc(=O)n2[nH]c(-c3ccc(F)cc3)cc2n1 was read as ClpP mod 16µM, p53 reactivator inconclusive, CXXC DNA block inactive, Menin MLL FP FL inactive and Menin MLL FP TR inactive.
`O=C(C[N+]12CCCc3cccc(c31)CCC2)c1ccc(Cl)c2ccccc12` gave ClpP mod inactive.
COc1ccc(OC)c(/C=N/NC(=O)CNC(=O)c2cccc3ccccc23)c1 was read as ClpP mod 18µM, p53 reactivator inactive, CXXC DNA block inactive, Menin MLL FP FL inactive and Menin MLL FP TR inactive.
`COc1ccc(C(=O)Nc2ccccc2C(=O)N/N=C/c2cccc3ccccc23)cc1` gave ClpP mod inconclusive, p53 reactivator inactive, CXXC DNA block inactive, Menin MLL FP FL inactive and Menin MLL FP TR 28µM.
For COc1ccc(C(=O)N2CCCC(c3nc(-c4ccc(OC)c(OC)c4)no3)C2)c(OC)c1 (stereo not given) the results were ClpP mod 28.2µM, p53 reactivator inactive, CXXC DNA block inactive, Menin MLL FP FL inactive and Menin MLL FP TR inactive.
CCN1C=C(C(=O)OC)C(c2cccc(OC)c2OC)C(C(=O)OC)=C1 was read as ClpP mod 32µM, p53 reactivator inactive, CXXC DNA block inactive, Menin MLL FP FL inactive and Menin MLL FP TR inactive.
`Cc1cccc(CCNC(=O)c2cnc3c(C)cccn3c2=O)c1` gave ClpP mod inactive.
For COc1nc(-c2ccccc2)ccc1-c1noc(-c2ccccc2)n1 the results were ClpP mod inconclusive, p53 reactivator inconclusive, CXXC DNA block inactive, Menin MLL FP FL inconclusive and Menin MLL FP TR inactive.
For C=C1C=C(C(F)F)n2ncc(C(=O)Nc3ccc(N(CC)CC)cc3)c2N1 the results were ClpP mod inactive.
Screening O=C(NC12CC3CC(CC(C3)C1)C2)c1ccc(-c2ccc(Cl)cc2)o1 returned ClpP mod 32µM, p53 reactivator inconclusive, CXXC DNA block inactive and Menin MLL FP TR inactive.
C=C(C)C(O)/C=C/c1ccc(C)cc1 (stereo not given) was read as Menin MLL FP FL inactive[11.7 µM] and Menin MLL FP TR inactive[11.7 µM].
`COc1ccc(C2(O)CC3CCC(C2)N3c2nc(C)cc(C)c2C#N)cc1` (stereo not given) gave ClpP mod 28.2µM, p53 reactivator inactive, CXXC DNA block inactive, Menin MLL FP FL inactive and Menin MLL FP TR inactive.
`COCC(C)Nc1ncnc2c1cnn2-c1ccc(Cl)cc1` (stereo not given) gave ClpP mod 28µM, CXXC DNA block inactive, Menin MLL FP FL inactive and Menin MLL FP TR inactive.
For Cc1ccc(Oc2ccc(/C=N/O)cn2)cc1 the results were ClpP mod 16µM, p53 reactivator inactive, CXXC DNA block inactive, Menin MLL FP FL inactive and Menin MLL FP TR inactive.
CCN(CC)c1ccc(/C=N/NC(=O)Cc2cccs2)c(O)c1 was read as ClpP mod 28.2µM, p53 reactivator inconclusive, CXXC DNA block inactive, Menin MLL FP FL inactive and Menin MLL FP TR inactive.
`O=C(COc1cccc(Br)c1)N/N=C1\CCCc2ccccc21` gave p53 reactivator inactive, CXXC DNA block inactive, Menin MLL FP FL inactive and Menin MLL FP TR inconclusive.
For CCOC(=O)N/N=C1/C[C@@H](O)[C@@H](O)[C@@H]2[C@@H]3C(=O)N(C(C)(C)C)C(=O)[C@H]3CC[C@H]12 the results were Menin MLL FP FL inactive[11.7 µM] and Menin MLL FP TR inactive[11.7 µM].
Screening O=C(COc1ccccc1C(=O)Nc1cccnc1)Nc1ccc(Br)cc1 returned ClpP mod inactive.
Screening COc1cc(C(=O)Nc2ccc3c(c2)C(=O)N(CCC(=O)O)C3=O)cc(OC)c1OC returned ClpP mod inactive, p53 reactivator inactive, CXXC DNA block inactive, Menin MLL FP FL inactive and Menin MLL FP TR inactive.
For CN(C)CCCNc1cc(-c2ccccc2)nc2cc(-c3cccc(F)c3)nn12 the results were ClpP mod inactive, CXXC DNA block inconclusive, Menin MLL FP FL inactive and Menin MLL FP TR inactive.
CCOC(=O)c1c(-c2ccccc2)csc1NC(=O)c1nn(CC)cc1Br was read as ClpP mod 31.6µM, p53 reactivator inactive, CXXC DNA block inactive, Menin MLL FP FL inactive and Menin MLL FP TR inactive.
Screening O=C(Nc1c(Cl)cc([N+](=O)[O-])cc1Cl)c1cc(Cl)cc(Cl)c1O returned ClpP mod inactive.
O=C1C(Cl)=C(N2CCCC2)C(=O)N1c1ccc(F)cc1 was read as ClpP mod 25µM, CXXC DNA block inactive, Menin MLL FP FL inactive and Menin MLL FP TR inactive.
CCN(CC)C(=O)COc1ccc2c(c1)C(=O)CC(C)(C)O2 was read as ClpP mod inactive, p53 reactivator inactive, CXXC DNA block inactive, Menin MLL FP FL inactive and Menin MLL FP TR inactive.
`COC(=O)C#CC(=O)OC` gave Menin MLL FP FL inactive and Menin MLL FP TR inactive.
Screening COc1ccc(C(=O)COC(=O)c2ccc(Cl)nc2)c(OC)c1 returned ClpP mod inactive and p53 reactivator inactive.
